Laboratory results taken from the supplement of paper PMC5641865, “A screen for kinase inhibitors identifies antimicrobial imidazopyridine aminofurazans as specific inhibitors of the Listeria monocytogenes PASTA kinase PrkA” (The Journal of Biological Chemistry, 2017).
Several values for one entry are separate records, joined by “and”; a condition that tells them apart may be missing. Equal values may be shown once. ± gives the standard deviation of the averaged measurements.

Tested on: Listeria monocytogenes 10403S
Test: growth inhibition relative to ceftriaxone-alone control; higher = stronger potentiation of ceftriaxone growth inhibition
Details: 10 µM; ceftriaxone 1 ug/ml; 12 h
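Note: End-point A600 read in BHI broth at 37 °C with 2% DMSO, inhibition computed as (1 − OD with compound plus ceftriaxone ÷ OD with ceftriaxone only) × 100.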

Structure (SMILES)	growth inhibition
c1cnn2ncc(-c3ccnc(NCCCN4CCOCC4)n3)c2c1	-2.97 ± 0.54%
O=C(NCc1ccccc1)c1csc(Nc2ccncn2)n1 [Thiazovivin]	5.95 ± 11%
COc1ccc2c3n(c(=NC(=O)c4cccnc4)nc2c1OC)CCN3	-0.968 ± 4.8%
O=C(Nc1n[nH]c2cc(-c3ccc(F)cc3)ccc12)C1CC1	-9.6 ± 16%
O=C(Nc1n[nH]c2cc(-c3cc(F)ccc3F)ccc12)C1CC1	-0.453 ± 13%
CCS(=O)(=O)c1cccc(-c2cc(C(=O)NC3CCN(C)CC3)c(C)c3[nH]c4ncc(C)cc4c23)c1	31.1 ± 6.9%
COc1cc2ncn(-c3cc(O[C@H](C)c4ccccc4Cl)c(C(N)=O)s3)c2cc1OC	-3.78 ± 5.6%
CNC(=O)c1cncc(/C=C/c2ccccc2Cl)c1	-3.04 ± 0.74%
NC1(c2ccc(-c3nc4ccn5c(=O)[nH]nc5c4cc3-c3ccccc3)cc2)CCC1	86.41 ± 0.47%
COc1cc2ncnc(Nc3cccc(Br)c3)c2cc1OC	36.1 ± 16%
CO[C@H]1C[C@@H]2CC[C@@H](C)[C@@](O)(O2)C(=O)C(=O)N2CCCC[C@H]2C(=O)O[C@H]([C@H](C)C[C@@H]2CC[C@@H](OC(=O)C(C)(CO)CO)[C@H](OC)C2)CC(=O)[C@H](C)/C=C(\C)[C@@H](O)[C@@H](OC)C(=O)[C@H](C)C[C@H](C)/C=C/C=C/C=C/1C [Temsirolimus (Torisel)]	19.8 ± 59%
CS(=O)(=O)CCNCc1ccc(-c2ccc3ncnc(Nc4ccc(OCc5ccccc5)c(Cl)c4)c3c2)o1	-9.81 ± 12%
CCn1c(-c2nonc2N)nc2c(C#CCN)ncc(OCCCN)c21	-1.03 ± 0.6%
CC1=C(C(=O)Nc2cc(Cl)c3[nH]ncc3c2)C(c2ccc(C(F)(F)F)cc2)CC(=O)N1 (stereo not drawn)	-4.67 ± 5.5%
CCCNC(=O)Nc1ccc(Oc2ncnc3cc(OC)c(OC)cc23)cc1Cl	12.7 ± 1.9%
CS(=O)(=O)CCN(CC#N)Cc1ccc(-c2ccc3ncnc(Nc4ccc(OCc5cccc(F)c5)c(Cl)c4)c3c2)o1	1.01 ± 5.1%
CO[C@H]1C[C@@H]2CC[C@@H](C)[C@@](O)(O2)C(=O)C(=O)N2CCCC[C@H]2C(=O)O[C@H]([C@H](C)C[C@@H]2CC[C@@H](OCCO)[C@H](OC)C2)CC(=O)[C@H](C)/C=C(\C)[C@@H](O)[C@@H](OC)C(=O)[C@H](C)C[C@H](C)/C=C/C=C/C=C/1C [Everolimus (RAD001)]	27.5 ± 19%
Nc1nc(-c2ccc(F)cc2)c(-c2ccc3ncccc3n2)s1	-1.57 ± 2.7%
COc1cc(CCc2cc(NC(=O)c3ccc(N4CC(C)NC(C)C4)cc3)n[nH]2)cc(OC)c1 (stereo not drawn)	38.3 ± 21%

Structure (SMILES)	growth inhibition
Cc1nnc(-c2ccc(C)c(-c3ccc(C(=O)Nc4cccc(C#N)c4)cc3)c2)o1	6.6 ± 12%
COc1cc(N2CCN(C(C)C)CC2)ccc1Nc1nc(Nc2ccc(F)cc2C(=O)NC[C@@H](O)CO)c2cc[nH]c2n1	5.09 ± 0.17%
COc1cc2nccc(Oc3ccc(NC(=O)Nc4cc(C)on4)c(Cl)c3)c2cc1OC [Tivozanib (AV-951)]	23.7 ± 1.2%
CS(=O)(=O)CCNCc1ccc(-c2ccc3ncnc(Nc4ccc(OCc5cccc(F)c5)c(C(F)(F)F)c4)c3c2)o1	-12.1 ± 6.9%
CCc1nn2ncccc2c1-c1ccnc(NC2CC2)n1	-4.93 ± 3%
c1ccc(-c2n[nH]cc2-c2ccnc(-c3ccc(OCCN4CCOCC4)cc3)c2)nc1	-1.77 ± 9.5%
Nc1nc(-c2ccccn2)c(-c2ccc3ncccc3n2)s1	0.104 ± 3%
CC(C)n1nc(-c2cc3cc(O)ccc3[nH]2)c2c(N)ncnc21	16.2 ± 10%
CCOc1ccc2c(-c3ccnc(Nc4cccc(C(F)(F)F)c4)n3)cnn2n1	-8.14 ± 6.9%
COc1cc(Nc2nccc(-c3cnn4ncccc34)n2)cc(OC)c1	-13.8 ± 16%
NS(=O)(=O)c1ccc(N/N=C2\C(=O)Nc3ccc(C(=O)NCCc4c[nH]cn4)cc32)cc1	14.1 ± 4.2%
C#Cc1cccc(Nc2ncnc3cc(OCCOC)c(OCCO)cc23)c1	19.2% and 5.86%
O=C(Nc1n[nH]c2nc(-c3ccco3)ccc12)C1CC1	0.454 ± 0.64%
COc1ccc2cc(-c3c(-c4ccncc4)nc(-c4ccc([S+](C)[O-])cc4)n3C)ccc2c1 (stereo not drawn)	12 ± 0.7%
COc1cc2ncn(-c3cc(OCc4ccccc4C(F)(F)F)c(C(=O)N(C)C)s3)c2cc1OC	-5.41 ± 4.1%
Cc1cc(O)cc(C)c1/C=C/c1cncc(-c2nn[nH]n2)c1	-2.34 ± 0.16%
COc1cc2ncn(-c3cc(O[C@@H](C)c4ccccc4Cl)c(C(N)=O)s3)c2cc1OC	-12.3 ± 4.7%
COc1cc2c(cc1Nc1nc(Nc3ccsc3C(N)=O)c3cc[nH]c3n1)N(C(=O)CN(C)C)CCC2(C)C	-4.89 ± 0.71%
Cc1ccc2c(c1)/C(=N/Nc1ccc(S(N)(=O)=O)cc1)C(=O)N2	2.4 ± 3.2%
